# Source: PubChem
# Methyltransferases – Primary Screen for Target Class Profiling of Small Molecule Inhibitors of Methyltransferases | purified enzyme, MTase-Glo SAH luminescence; stronger effect = lower value | calls only at 40 µM | hit rate 3.9% among 25,000; call rule not given here
#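 Each enzyme was reacted with SAM and its substrate, with compounds tested once at 40 uM; SAH formed was read by MTase-Glo luminescence.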
# MTase-Glo counter – inhibits MTase-Glo coupling enzymes without methyltransferase; shares compounds with Methyltransferases; MTase-Glo coupled enzymes, SAH conversion luminescence, no MTase; Potency, µM (highest dose often 57.3 µM), for inactives: top-dose activity change, negative = inhibition, usual class: inhibitors; hit rate 6% among 180; AID 1745851; active = well fitted inhibition curve with a large enough effect; inconclusive = small, poorly fitted or top-dose-only effect; note: potency is the fitted concentration of half-maximal effect
# * hit, by the source's call; i = inactive; ? = inconclusive; + = active, no number; [ ] = another dose, or the depositor's remark. This is one part of a sample in which hits are shown more often than they occur. % is set by controls: 0 for no effect and ±100 for the full control effect.
SMILES,Methyltransferases,others
COC1CCCC(C)OC(=O)Cc2cc(O)cc(O)c2C(=O)C1 (stereo unspecified),i,
COc1cccc(CNC(=O)N2Cc3ccccc3-n3cccc3C2c2ccccc2)c1 (stereo unspecified),i,
O=C(NC1CCCC1)N1Cc2ccccc2-n2cccc2C1c1cccs1 (stereo unspecified),i,
CCOC(=O)C1CCC(CNC(=O)N2Cc3ccccc3-n3cccc3C2c2ccccc2)CC1 (stereo unspecified),i,
NC(=O)c1ccc(N2CC3CCC(C2)N3CC(F)(F)F)nn1,+,MTase-Glo counter=4%
CCOc1ccc(NC(=O)N2Cc3ccccc3-n3cccc3C2C)cc1 (stereo unspecified),i,
CN1CCC[C@@H]1Cc1c[nH]c2ccc(Nc3ncccc3[N+](=O)[O-])cc12,+,
Cc1nc(-c2ccccc2)cc([C@H]2CN3CC[C@H]2C[C@@H]3CNS(C)(=O)=O)n1,i,
CCc1ccc(NC(=O)N2Cc3ccccc3-n3cccc3C2c2ccc(OC)cc2)cc1 (stereo unspecified),i,
COc1ccc(NC(=O)N2Cc3ccccc3-n3cccc3C2c2ccc(C)cc2)cc1 (stereo unspecified),i,
COc1ccc(NC(=O)N2Cc3ccccc3-n3cccc3C2c2ccc(OC)cc2)cc1 (stereo unspecified),i,
CSc1ccc(C2c3cccn3-c3ccccc3CN2C(=O)Nc2ccccc2C(F)(F)F)cc1 (stereo unspecified),i,
C=CCN1CCC2(C)c3cc(O)ccc3C[C@H]1[C@H]2C,+,
CCCNC(=O)N1Cc2ccccc2-n2cccc2C1c1cccc(Cl)c1 (stereo unspecified),i,
COc1ccc(C2c3cccn3-c3ccccc3CN2C(=O)NCc2ccccc2)cc1OC (stereo unspecified),i,
O=C(Nc1cccc(Cl)c1)N1Cc2ccccc2-n2cccc2C1c1ccc(F)cc1 (stereo unspecified),i,
CNC1CCc2ccccc21 (stereo unspecified),+,MTase-Glo counter=-2%[114 µM]
CC1CCCC(=O)CCC/C=C/c2cc(O)cc(O)c2C(=O)O1 (stereo unspecified),+,
CC[C@@H](CO)NC(=O)[C@@H]1C=C2c3cccc4c3c(cn4C)C[C@H]2N(C)C1,+,
COc1cccc(CNC(=O)N2Cc3ccccc3-n3cccc3C2c2ccccc2Cl)c1 (stereo unspecified),i,
CCOc1ccc(NC(=O)N2Cc3ccccc3-n3cccc3C2c2ccc(C)cc2)cc1 (stereo unspecified),i,
Cc1ccc(NC(=O)N2Cc3ccccc3-n3cccc3C2C(C)C)cc1C (stereo unspecified),i,
CCC(CC)c1cc([C@H]2CN3CC[C@H]2C[C@@H]3CNC(=O)C2CCC2)nc(-c2ccncc2)n1,i,
Cc1ccccc1C1c2cccn2-c2ccccc2CN1C(=O)Nc1cccc(Br)c1 (stereo unspecified),i,
COc1ccc(C2c3cccn3-c3ccccc3CN2C(=O)Nc2cccc(SC)c2)cc1 (stereo unspecified),i,
SMILES,Methyltransferases,others
COc1ccc(C2c3cccn3-c3ccccc3CN2C(=O)NC(C)C)cc1OC (stereo unspecified),i,
CCC1CN2CCc3cc(OC)c(OC)cc3C2CC1CC1=NCCc2cc(O)c(OC)cc21 (stereo unspecified),+,
N#Cc1ccc(N2CCN(C(=O)COc3ccc4[nH]cc(CCN)c4c3)CC2)cc1,+,
CCCN1CCO[C@H]2c3cc(O)ccc3OC[C@@H]21,i,
CCc1ccc(C2c3cccn3-c3ccccc3CN2C(=O)NCc2ccco2)cc1 (stereo unspecified),i,
COCCCNC(=O)N1Cc2ccccc2-n2cccc2C1c1ccc(OC)cc1 (stereo unspecified),i,
COc1ccc(-c2cc3c(cn2)CN(C)CCN3)cn1,+,MTase-Glo counter=-2%[114 µM]
CC1CCN(CC2CCCCCN2C(=O)Cc2ccccc2)CC1 (stereo unspecified),i,
CC(=O)NC[C@H]1C[C@@H]2CCN1C[C@@H]2c1cc(-c2ccc3ccccc3c2)nn1C,+,MTase-Glo counter=?
Cc1cc(C)cc(NC(=O)N2Cc3ccccc3-n3cccc3C2c2cccs2)c1 (stereo unspecified),i,
COc1ccc(C2c3cccn3-c3ccccc3CN2C(=O)NCc2ccc(C)cc2)cc1OC (stereo unspecified),i,
COc1ccc(C2c3cccn3-c3ccccc3CN2C(=O)Nc2ccc(F)c(Cl)c2)cc1 (stereo unspecified),i,
COc1ccccc1NC(=O)N1Cc2ccccc2-n2cccc2C1c1ccccc1 (stereo unspecified),i,
CCOc1ccc(C2c3cccn3-c3ccccc3CN2C(=O)Nc2cccc(Cl)c2C)cc1 (stereo unspecified),i,
CCOc1ccc(NC(=O)N2Cc3ccccc3-n3cccc3C2c2ccc(N(C)C)cc2)cc1 (stereo unspecified),i,
Cc1cc(C)cc(NC(=O)N2Cc3ccccc3-n3cccc3C2c2cccc(C)c2)c1 (stereo unspecified),i,
CCC1c2cccn2-c2ccccc2CN1C(=O)NCc1cccc(OC)c1 (stereo unspecified),i,
Cc1ccc(C)c(NC(=O)N2Cc3ccccc3-n3cccc3C2c2ccccc2Cl)c1 (stereo unspecified),i,
COc1cc(O)c2c(c1)CCC[C@@H](O)[C@H](O)C(=O)/C=C\C[C@H](C)OC2=O,i,
CC(N)c1cccc(Cl)c1Cl (stereo unspecified),+,
Cn1nc(-c2ccc3ccccc3c2)cc1[C@H]1CN2CC[C@H]1C[C@@H]2CNC(=O)c1ccco1,i,
CCc1ccc(NC(=O)N2Cc3ccccc3-n3cccc3C2c2ccc(SC)cc2)cc1 (stereo unspecified),i,
O=C(Nc1ccc2c(c1)OCCO2)N1Cc2ccccc2-n2cccc2C1c1cccc(Cl)c1 (stereo unspecified),i,
CCOC(=O)CNC(=O)N1Cc2ccccc2-n2cccc2C1c1ccc(Cl)cc1 (stereo unspecified),i,
COc1cccc(NC(=O)N2Cc3ccccc3-n3cccc3C2c2ccc(C)cc2)c1 (stereo unspecified),i,
SMILES,Methyltransferases,others
COC(=O)CCNC(=O)N1Cc2ccccc2-n2cccc2C1c1ccc(SC)cc1 (stereo unspecified),i,
Cc1ccc(CNC(=O)N2Cc3ccccc3-n3cccc3C2c2ccc(C)cc2)cc1 (stereo unspecified),i,
Cc1ccccc1NC(=O)N1Cc2ccccc2-n2cccc2C1C(C)C (stereo unspecified),i,
CCc1ccccc1NC(=O)N1Cc2ccccc2-n2cccc2C1c1ccc(OC)c(OC)c1 (stereo unspecified),i,
Cc1ccc(Cl)cc1NC(=O)N1Cc2ccccc2-n2cccc2C1C(C)C (stereo unspecified),i,
FC(F)(F)CN1C2CCC1CN(c1nnc(Cl)c3ccccc13)C2,i,
